Experimental data reported in ChEMBL document CHEMBL3988442, “University of Dundee, Small-Polar-MMV Screening Library” (2021).
For part of these data: Results with a measured potency or affinity are listed apart.

Assays:
Design in all cases: scale not given: direction of the effect not stated beside the values
[1] = target: Protein translocase subunit SecA (Escherichia coli (strain K12)) (UniProt P10408); test: Assay to Identify E. coli SecA ATPase Inhibitors; assay type: functional; conditions: 30 µM
Protein translocase subunit SecA (Escherichia coli (strain K12)), sequence (P10408 whole entry): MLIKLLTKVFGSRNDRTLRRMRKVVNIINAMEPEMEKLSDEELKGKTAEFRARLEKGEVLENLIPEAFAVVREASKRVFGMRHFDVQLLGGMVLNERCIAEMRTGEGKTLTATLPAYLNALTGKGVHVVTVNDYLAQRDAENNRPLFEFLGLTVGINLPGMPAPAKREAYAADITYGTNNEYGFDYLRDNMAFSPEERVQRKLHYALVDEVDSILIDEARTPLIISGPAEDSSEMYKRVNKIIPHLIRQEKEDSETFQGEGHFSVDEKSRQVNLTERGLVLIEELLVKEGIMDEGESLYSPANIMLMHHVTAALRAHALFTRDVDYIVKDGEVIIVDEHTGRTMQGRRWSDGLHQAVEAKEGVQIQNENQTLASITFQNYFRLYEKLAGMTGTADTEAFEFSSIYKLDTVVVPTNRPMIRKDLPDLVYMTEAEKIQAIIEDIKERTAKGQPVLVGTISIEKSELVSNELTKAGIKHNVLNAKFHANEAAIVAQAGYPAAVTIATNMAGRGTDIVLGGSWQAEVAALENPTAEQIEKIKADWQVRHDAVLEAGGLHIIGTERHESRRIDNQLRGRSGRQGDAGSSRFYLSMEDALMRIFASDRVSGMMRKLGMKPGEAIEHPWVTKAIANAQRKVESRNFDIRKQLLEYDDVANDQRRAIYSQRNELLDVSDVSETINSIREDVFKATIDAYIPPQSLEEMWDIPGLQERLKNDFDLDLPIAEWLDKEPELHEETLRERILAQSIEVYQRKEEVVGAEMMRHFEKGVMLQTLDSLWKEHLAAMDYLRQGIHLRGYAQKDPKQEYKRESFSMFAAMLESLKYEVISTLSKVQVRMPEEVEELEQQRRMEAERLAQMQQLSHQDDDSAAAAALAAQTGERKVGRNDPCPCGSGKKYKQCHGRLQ

[2] = target: T1, Ubiquitin-activating enzyme e1, putative (Leishmania donovani (strain BPK282A1)) (UniProt E9BSI1); test: Leishmania donovani Ubiquitin Activating Enzyme (LdE1); assay type: functional; conditions: 30 µM
T1 sequence (whole entry): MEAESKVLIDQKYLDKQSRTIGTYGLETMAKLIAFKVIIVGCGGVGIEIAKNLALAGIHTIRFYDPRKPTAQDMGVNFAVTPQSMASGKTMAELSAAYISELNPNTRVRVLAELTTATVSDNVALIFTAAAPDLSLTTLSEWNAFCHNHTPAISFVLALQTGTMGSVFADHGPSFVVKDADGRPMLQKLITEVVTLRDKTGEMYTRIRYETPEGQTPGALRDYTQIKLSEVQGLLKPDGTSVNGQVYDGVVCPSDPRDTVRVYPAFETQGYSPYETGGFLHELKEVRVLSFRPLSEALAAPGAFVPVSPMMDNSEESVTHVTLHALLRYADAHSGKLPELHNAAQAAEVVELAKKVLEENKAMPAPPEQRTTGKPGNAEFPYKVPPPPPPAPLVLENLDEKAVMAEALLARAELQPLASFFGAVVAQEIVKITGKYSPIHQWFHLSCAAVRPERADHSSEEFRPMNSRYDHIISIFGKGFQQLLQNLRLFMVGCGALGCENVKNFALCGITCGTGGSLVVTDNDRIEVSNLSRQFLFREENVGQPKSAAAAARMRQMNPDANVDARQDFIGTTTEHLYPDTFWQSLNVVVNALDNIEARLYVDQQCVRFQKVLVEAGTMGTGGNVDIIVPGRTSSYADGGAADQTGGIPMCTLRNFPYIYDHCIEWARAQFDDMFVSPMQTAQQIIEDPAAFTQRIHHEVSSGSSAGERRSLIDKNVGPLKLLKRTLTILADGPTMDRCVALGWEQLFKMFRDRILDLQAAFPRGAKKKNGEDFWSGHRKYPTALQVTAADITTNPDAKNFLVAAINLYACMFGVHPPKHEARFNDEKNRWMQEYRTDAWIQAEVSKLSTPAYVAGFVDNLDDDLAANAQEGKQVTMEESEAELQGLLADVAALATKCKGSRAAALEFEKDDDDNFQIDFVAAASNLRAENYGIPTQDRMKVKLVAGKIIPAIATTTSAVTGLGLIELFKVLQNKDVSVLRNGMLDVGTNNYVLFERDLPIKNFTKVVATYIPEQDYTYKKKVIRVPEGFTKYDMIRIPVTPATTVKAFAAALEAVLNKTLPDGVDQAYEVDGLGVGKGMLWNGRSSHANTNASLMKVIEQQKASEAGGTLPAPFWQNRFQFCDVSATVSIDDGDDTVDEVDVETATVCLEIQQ

[3] = target: T2, Aspartate--tRNA(Asp/Asn) ligase (Mycobacterium tuberculosis (strain ATCC 25618 / H37Rv)) (UniProt P9WFW3); test: Assay for Asp RNA synthetase-1 from Mycobacterium tuberculosis; assay type: functional; conditions: 30 µM; note: in the data most compounds retested in dose-response had high values
T2 sequence (whole entry): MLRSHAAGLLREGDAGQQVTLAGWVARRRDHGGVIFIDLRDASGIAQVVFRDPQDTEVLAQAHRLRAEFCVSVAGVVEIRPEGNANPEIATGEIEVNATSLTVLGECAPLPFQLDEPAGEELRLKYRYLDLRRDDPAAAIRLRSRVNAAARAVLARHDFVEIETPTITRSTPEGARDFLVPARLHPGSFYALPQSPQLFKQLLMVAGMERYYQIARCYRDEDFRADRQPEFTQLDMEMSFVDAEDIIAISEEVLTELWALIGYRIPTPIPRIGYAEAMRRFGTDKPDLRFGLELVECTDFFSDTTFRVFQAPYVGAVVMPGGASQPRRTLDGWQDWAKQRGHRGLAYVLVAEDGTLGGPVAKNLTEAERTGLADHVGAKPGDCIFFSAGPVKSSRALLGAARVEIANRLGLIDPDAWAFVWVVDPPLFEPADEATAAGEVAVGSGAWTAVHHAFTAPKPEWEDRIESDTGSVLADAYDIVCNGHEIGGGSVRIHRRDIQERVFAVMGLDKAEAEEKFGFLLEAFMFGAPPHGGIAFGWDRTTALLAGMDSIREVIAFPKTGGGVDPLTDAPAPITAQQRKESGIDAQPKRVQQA

[4] = target: AMP-activated protein kinase, AMPK (Homo sapiens) (UniProt P54646+O43741+P54619+Q9UGJ0+Q9Y478+Q13131+Q9UGI9); test: AMP-dependent Kinase enzyme assay. An in vitro enzyme assay that detects ADP turnover that is directly proportional to AMPK activity. This uses naive AMPK that is activated during the assay with MK-8722; assay type: functional; conditions: 30 µM
[5] = target: Sialic acid-binding Ig-like lectin 9 (Homo sapiens) (UniProt Q9Y336); test: Hs-Siglec9 ALPHAscreen SOP 20170721; conditions: 10 µM
Sialic acid-binding Ig-like lectin 9 (Homo sapiens), sequence (Q9Y336 whole entry): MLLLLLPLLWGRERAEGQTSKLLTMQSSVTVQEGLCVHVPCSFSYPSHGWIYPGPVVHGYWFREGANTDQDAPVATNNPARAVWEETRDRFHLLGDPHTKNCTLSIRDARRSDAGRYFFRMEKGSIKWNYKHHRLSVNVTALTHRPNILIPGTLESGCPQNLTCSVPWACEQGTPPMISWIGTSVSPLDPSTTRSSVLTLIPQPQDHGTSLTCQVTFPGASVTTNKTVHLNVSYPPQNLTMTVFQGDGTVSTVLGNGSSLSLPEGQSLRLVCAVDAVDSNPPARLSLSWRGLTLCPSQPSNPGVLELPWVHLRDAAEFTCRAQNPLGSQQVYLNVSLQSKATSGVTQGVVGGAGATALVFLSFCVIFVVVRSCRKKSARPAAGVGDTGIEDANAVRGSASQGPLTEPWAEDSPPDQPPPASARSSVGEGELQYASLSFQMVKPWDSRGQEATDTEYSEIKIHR

Trypanosoma cruzi = test: Trypanosoma cruzi phosphomannomutase and mannose-1-phosphate guanylyltransferase assay; assay type: functional; conditions: 10 µM
[6] = target: T3, Arginase-2, mitochondrial (Homo sapiens) (UniProt P78540); test: in vitro enzyme assay to detect the production of urea directly proportional to the activity of Arginase II; assay type: functional; conditions: 33.3 µM; note: in the data most compounds retested in dose-response had high values
T3 sequence (whole entry): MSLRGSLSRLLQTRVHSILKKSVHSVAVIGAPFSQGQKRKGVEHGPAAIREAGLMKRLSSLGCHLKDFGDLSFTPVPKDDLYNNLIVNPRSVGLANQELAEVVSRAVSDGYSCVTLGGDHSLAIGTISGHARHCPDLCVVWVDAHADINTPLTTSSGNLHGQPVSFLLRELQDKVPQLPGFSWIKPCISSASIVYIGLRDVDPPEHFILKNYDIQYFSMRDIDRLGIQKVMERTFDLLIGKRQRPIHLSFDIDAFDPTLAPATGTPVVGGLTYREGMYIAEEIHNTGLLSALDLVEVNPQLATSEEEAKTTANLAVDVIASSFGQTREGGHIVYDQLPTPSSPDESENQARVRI

[7] = target: T4, Proteasome subunit beta (Trypanosoma cruzi) (UniProt O96673); test: Trypanosoma cruzi proteasome chymotrypsin-like activity (TcProtChymo) assay.; note: in the data most compounds retested in dose-response had high values; assay type: functional; conditions: 9.37 µM
T4 sequence (whole entry): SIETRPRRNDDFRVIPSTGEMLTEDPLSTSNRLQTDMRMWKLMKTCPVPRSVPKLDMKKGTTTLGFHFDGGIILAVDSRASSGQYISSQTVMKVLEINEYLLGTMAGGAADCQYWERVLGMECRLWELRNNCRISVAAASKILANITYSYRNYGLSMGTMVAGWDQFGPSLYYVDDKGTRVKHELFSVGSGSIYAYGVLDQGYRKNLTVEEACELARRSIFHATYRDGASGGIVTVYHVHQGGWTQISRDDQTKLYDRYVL

Homo sapiens = species: Homo sapiens; test: To identify inhibition of the IFN signalling (Jak-Stat) pathway via expression of an eGFP reporter gene under the control of an IFN-stimulated response element (ISRE) containing MxA promoter.; assay type: functional; conditions: 30 µM
[8] = target: Shiga toxin 2 (Escherichia coli O157:H7) (UniProt P09385+P09386); test: E. coli 0.157:H7 Shiga Toxin SOP - stx2 screening assay; assay type: functional; conditions: 30 µM
[9] = target: T5, Tyrosyl-tRNA synthetase, putative (Trypanosoma cruzi (strain CL Brener)) (UniProt Q4DSP6); test: Trypanosoma cruzi tyrosyl tRNA synthetase (TcYRS) _High Tyrosine SOP; assay type: functional; conditions: 30 µM; note: in the data most compounds retested in dose-response had high values
T5 sequence (whole entry): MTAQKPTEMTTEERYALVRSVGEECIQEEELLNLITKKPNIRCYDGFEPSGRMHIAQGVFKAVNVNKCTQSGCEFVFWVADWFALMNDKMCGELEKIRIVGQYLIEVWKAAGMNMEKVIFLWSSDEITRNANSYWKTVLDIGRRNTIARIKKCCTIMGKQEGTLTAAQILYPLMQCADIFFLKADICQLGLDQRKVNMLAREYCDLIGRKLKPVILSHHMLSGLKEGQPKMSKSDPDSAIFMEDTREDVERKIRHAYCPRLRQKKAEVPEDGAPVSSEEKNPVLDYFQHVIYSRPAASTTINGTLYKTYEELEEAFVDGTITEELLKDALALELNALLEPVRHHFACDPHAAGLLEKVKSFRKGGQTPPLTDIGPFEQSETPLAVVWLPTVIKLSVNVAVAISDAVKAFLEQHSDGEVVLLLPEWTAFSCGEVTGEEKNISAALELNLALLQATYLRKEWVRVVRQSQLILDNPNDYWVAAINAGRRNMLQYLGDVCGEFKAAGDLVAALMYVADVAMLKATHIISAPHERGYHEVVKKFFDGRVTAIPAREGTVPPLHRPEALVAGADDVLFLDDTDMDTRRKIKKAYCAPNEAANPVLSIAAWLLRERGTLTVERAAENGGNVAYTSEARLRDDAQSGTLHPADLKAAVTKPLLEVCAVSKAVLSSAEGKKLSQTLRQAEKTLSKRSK

[10] = target: T5, Tyrosyl-tRNA synthetase, putative (Trypanosoma cruzi (strain CL Brener)); test: Trypanosoma cruzi tyrosyl tRNA synthetase (TcYRS) SOP; assay type: functional; conditions: 30 µM
[11] = target: Chromo domain-containing protein 1 (Saccharomyces cerevisiae (strain ATCC 204508 / S288c) (Baker's yeast)) (UniProt P32657); test: ScCHD-1 Enzyme Inhibition Assay; assay type: functional; conditions: 30 µM; note: in the data most compounds retested in dose-response had high values
Chromo domain-containing protein 1 (Saccharomyces cerevisiae (strain ATCC 204508 / S288c) (Baker's yeast)), sequence (P32657 whole entry, the tested form may be a part): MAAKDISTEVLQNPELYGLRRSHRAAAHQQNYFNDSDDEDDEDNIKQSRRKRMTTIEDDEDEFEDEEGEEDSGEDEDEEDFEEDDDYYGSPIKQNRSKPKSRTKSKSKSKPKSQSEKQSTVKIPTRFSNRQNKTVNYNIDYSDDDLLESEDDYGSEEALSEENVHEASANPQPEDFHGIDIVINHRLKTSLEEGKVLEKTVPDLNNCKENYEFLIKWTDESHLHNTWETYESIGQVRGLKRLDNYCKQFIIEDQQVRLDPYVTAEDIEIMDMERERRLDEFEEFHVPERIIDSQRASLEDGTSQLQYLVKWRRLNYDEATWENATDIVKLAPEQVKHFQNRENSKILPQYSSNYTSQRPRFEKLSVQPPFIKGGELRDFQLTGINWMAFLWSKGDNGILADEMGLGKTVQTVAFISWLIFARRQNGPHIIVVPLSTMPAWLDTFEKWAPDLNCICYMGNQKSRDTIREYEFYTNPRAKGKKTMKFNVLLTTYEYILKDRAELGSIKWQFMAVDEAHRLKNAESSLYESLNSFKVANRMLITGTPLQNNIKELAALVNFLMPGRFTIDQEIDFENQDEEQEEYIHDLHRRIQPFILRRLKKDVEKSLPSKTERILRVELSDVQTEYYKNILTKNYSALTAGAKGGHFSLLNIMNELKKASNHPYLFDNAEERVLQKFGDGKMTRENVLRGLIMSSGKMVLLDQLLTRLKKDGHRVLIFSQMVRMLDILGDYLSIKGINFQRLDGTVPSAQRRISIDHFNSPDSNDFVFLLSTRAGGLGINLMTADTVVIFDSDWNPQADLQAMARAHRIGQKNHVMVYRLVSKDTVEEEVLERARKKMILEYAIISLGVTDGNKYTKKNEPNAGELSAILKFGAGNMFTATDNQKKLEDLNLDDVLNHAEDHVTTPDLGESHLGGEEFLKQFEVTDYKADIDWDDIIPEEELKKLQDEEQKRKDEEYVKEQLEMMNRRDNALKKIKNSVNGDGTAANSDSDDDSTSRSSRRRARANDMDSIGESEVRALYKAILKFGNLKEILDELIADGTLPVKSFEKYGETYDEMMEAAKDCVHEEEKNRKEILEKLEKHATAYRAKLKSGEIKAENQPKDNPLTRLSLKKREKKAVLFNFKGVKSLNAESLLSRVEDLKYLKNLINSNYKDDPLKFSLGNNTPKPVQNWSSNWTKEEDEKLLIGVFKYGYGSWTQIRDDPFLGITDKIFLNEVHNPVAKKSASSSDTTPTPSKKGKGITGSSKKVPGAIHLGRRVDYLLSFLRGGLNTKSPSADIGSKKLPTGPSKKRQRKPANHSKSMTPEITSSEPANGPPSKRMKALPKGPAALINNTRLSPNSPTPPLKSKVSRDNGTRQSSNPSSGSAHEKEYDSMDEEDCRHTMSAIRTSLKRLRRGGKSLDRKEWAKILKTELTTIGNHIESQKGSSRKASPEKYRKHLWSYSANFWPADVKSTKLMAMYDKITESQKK

Compound | Percent Effect [1] [%] | Percent Effect [2] [%] | Percent Effect [3] [%] | Percent Effect [4] [%] | Percent Effect [5] [%] | Percent Effect (Trypanosoma cruzi) [%] | Percent Effect [6] [%] | Percent Effect [7] [%] | Percent Effect (Homo sapiens) [%] | Percent Effect [8] [%] | Percent Effect [9] [%] | Percent Effect [10] [%] | Percent Effect [11] [%]
CCN(CCc1ccccc1)Cn1nc(C)c2c(C)onc2c1=O | -5.66 | -8.11 | 5.17 | -13.6 | 25.2 | 3.68 | -3.21 | 7.75 | 5.78 | 16 | 9.36 | 23.5 | -14.1
O[C@@]1(c2ccccn2)CC[C@H]2CN(Cc3cccc(Cl)c3Cl)C[C@H]21 | -3.54 | 1.35 | -0.73 | 14.3 | -0.828 | -3.95 | -1.62 | -0.468 | 25.8 | 23.9 | 2.15 | 6.49 | -8.09
Cc1cccc(C(=O)N2C[C@@H]3OCCN(C(C)C)[C@@H]3C2)n1 | -0.342 | 0 | 2.88 | 1.78 | 5.46 | 1.74 | -50 | 5.81 | -20.9 | -1.16 | -26 | 2.5 | 0.0349
CNC(=O)[C@@]12CCCN(c3ncccn3)[C@@H]1CN(C)C2 | -7.94 | 5.2 | -0.539 | 20.5 | -6.43 | -6.21 | 4.52 | 9.4 | 14.9 | -9.88 | -4.23 | -1.28 | -2.69
CC(C)N1CCc2c(CN(C)Cc3ccco3)cncc2C1 | -2.76 | 0 | -1.51 | 0.165 | 16.7 | -3.86 | -22.8 | 0.171 | -0.596 | -0.895 | 4.17 | -7.5 | -4.61
Cc1cnc(N2CCCC3(CCCN(C)C3)C2)nc1 (configuration not stated) | -4.89 | 0 | -0.912 | 0.0306 | 4.33 | 3.37 | -6.79 | 8.82 | -22.4 | 7.25 | -2.08 | 8.64 | -5.6
c1cnc(N2CCCC3(CCN(Cc4ccncc4)C3)C2)nc1 (configuration not stated) | -2.54 | 8.11 | 4.42 | 2.74 | -7 | -1.66 | -6.69 | 24.7 | -1.82 | 1.1 | 1.08 | 15.4 | -3.48
O=C1[C@H]2CN(Cc3ccoc3)C[C@H]2CN1Cc1ccncc1 | -3.37 | 7.79 | 3.69 | 2.81 | 28.9 | -4.23 | 4.14 | 7.32 | -1.81 | -39.9 | 3.23 | 8.64 | 10.5
COc1c(Br)cc(Br)cc1CNC(C)Cn1cccn1 (configuration not stated) | -4.9 | 23.4 | 2.09 | 5.26 | -2.65 | -10.9 | -3.56 | 1.01 | 35.9 | 15.4 | 4.85 | 9.76 | -8.37
